# Assay results taken from PubChem BioAssay (NCATS).
# Unmarked numbers belong to inactive results. Records with an inconclusive call do not appear. Where a call stands in place of a potency, no number is given. Active and inactive are the calls of the source. Calls follow the shape of the dose curve; as a rule, active = well fitted curve in the direction sought with a large enough effect; inconclusive = small, poorly fitted or top-dose-only effect, or another doubt; inactive = no such curve, though single readings can be large; an effect the other way counts as inactive or inconclusive.
# Assays:
# [1] = qHTS for Inhibitors of Plasmodium falciparum (GB4) proliferation (AID 504315); also: nearly all actives have a fitted effect of over 50% in size; also: potency is read from the fitted curve at half-maximal effect; settings: P. falciparum GB4 in erythrocytes, SYBR Green DNA, 72 h; series mostly up to 6.7 µM
# In short: (§1)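 Erythrocytes infected with P. falciparum line (0.3% parasitemia, 2.5% hematocrit final) incubated with compounds 72 h at 37 °C, 5% CO2; SYBR Green lysis buffer added, fluorescence read next day. Normalized to 0.29 uM artemisinin and DMSO.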
# [2] = qHTS for Inhibitors of Plasmodium falciparum (7G8) proliferation (AID 504316); also: nearly all actives have a fitted effect of over 65% in size; also: potency is read from the fitted curve at half-maximal effect; settings: P. falciparum 7G8 in erythrocytes, SYBR Green DNA, 72 h; series mostly up to 6.7 µM
# In short: as §1
# [3] = qHTS for Inhibitors of Plasmodium falciparum (CP250) proliferation (AID 504320); also: potency is read from the fitted curve at half-maximal effect; settings: P. falciparum CP250 in erythrocytes, SYBR Green DNA, 72 h; series mostly up to 6.7 µM
# In short: as §1
# [4] = qHTS for Inhibitors of Plasmodium falciparum (HB3) proliferation (AID 504318); also: potency is read from the fitted curve at half-maximal effect; nearly all actives have a fitted effect of over 60% in size; settings: P. falciparum HB3 in erythrocytes, SYBR Green DNA, 72 h; series mostly up to 7.21 µM
# In short: as §1
# [5] = molecular target: Cytochrome P450 3A4 (Homo sapiens) (UniProt P08684); experiment: qHTS Assay for Activators of Cytochrome P450 3A4 (AID 885); settings: recombinant CYP3A4, Luciferin-PPXE luminescence, 60 min; series mostly up to 57.1 µM; also: nearly all actives have a fitted effect of over 65% in size
# In short: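 Steps: enzyme/substrate mix dispensed; compound added, 10 min RT; NADPH regeneration solution added, 60 min RT; luciferin detection buffer stops reaction; 20 min later luminescence measured.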
# [6] = molecular target: Cytochrome P450 2D6 (Homo sapiens) (UniProt P10635); experiment: qHTS Assay for Inhibitors and Substrates of Cytochrome P450 2D6 (AID 891); settings: recombinant CYP2D6, luciferin-ME EGE luminescence; series mostly up to 11.4 µM;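 also: luciferin methyl ether substrate demethylated by CYP2D6 with NADPH regeneration; nearly all actives have a fitted effect of over 60% in size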
# In short: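 Human CYP2D6 (5 nM) with 30 uM Luciferin-ME EGE (at Km) in 100 mM KPO4, compound preincubated 10 min, then NADPH regeneration system for 60 min at room temperature. Luciferin read by luminescence; normalized to 1.43 uM quinidine.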
# [7] = molecular target: Cytochrome P450 2C19 (Homo sapiens) (UniProt P33261); experiment: qHTS Assay for Inhibitors and Substrates of Cytochrome P450 2C19 (AID 899); settings: recombinant CYP2C19, luciferin-H EGE luminescence; series mostly up to 11.4 µM; also: nearly all actives have a fitted effect of over 60% in size
# In short: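 5 nM human CYP2C19 with 10uM Luciferin-H EGE (at KM) in 50mM KPO4, compound preincubated 10 min at 37C, then NADPH regeneration for 60 min at 37C. Luciferin read by luminescence after detection reagent; normalized to 57uM ketoconazole as full inhibition.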
# Chain of Cytochrome P450 3A4 (Homo sapiens) (P08684 whole entry, looked up): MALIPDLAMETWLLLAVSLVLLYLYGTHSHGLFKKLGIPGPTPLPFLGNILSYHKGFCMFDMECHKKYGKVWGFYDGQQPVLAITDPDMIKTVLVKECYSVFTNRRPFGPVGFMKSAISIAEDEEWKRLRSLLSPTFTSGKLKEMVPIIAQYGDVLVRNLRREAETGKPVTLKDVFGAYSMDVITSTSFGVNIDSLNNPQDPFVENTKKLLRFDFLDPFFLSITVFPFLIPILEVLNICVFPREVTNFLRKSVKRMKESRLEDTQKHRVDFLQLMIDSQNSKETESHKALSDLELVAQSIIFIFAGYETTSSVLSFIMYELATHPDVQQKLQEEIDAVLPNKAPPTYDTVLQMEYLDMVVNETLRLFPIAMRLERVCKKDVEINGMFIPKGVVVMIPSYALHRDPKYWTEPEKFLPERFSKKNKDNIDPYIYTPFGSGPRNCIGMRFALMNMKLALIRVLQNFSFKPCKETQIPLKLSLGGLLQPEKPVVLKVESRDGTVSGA
# Chain of Cytochrome P450 2C19 (Homo sapiens) (P33261 whole entry, looked up): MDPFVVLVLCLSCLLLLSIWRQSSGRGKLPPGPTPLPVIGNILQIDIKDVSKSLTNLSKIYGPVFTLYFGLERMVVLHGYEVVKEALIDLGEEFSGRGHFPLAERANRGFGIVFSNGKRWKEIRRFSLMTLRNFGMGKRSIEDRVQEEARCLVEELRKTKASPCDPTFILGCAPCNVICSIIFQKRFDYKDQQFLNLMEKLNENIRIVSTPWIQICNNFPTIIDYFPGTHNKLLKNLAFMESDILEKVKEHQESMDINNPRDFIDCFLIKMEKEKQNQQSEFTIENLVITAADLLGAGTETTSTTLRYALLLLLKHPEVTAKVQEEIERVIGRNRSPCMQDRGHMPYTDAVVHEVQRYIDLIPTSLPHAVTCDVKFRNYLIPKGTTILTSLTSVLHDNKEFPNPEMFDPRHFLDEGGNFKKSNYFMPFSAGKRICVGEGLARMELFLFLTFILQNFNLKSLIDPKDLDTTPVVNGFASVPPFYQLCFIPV
# Chain of Cytochrome P450 2D6 (Homo sapiens) (P10635 whole entry, looked up): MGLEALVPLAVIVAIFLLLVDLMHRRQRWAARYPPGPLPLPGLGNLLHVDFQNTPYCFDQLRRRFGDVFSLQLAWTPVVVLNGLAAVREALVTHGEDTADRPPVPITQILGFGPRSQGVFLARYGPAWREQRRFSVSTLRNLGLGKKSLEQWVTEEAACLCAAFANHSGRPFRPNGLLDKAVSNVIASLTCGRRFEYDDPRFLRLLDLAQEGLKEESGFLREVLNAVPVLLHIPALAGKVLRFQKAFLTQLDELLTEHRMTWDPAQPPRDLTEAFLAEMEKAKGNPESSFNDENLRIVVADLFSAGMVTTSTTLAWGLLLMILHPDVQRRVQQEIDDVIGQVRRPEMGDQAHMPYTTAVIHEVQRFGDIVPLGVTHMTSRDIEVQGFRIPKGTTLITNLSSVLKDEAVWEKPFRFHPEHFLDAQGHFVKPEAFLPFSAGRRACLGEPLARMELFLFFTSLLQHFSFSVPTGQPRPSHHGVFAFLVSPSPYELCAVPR
smiles,measurement,setting,value
CCCNC(=O)N1C2=NC(C(=O)OC)=C(C(=O)OC)[C@@H]3N(C)c4ccccc4[C@]23C[C@H]1C(=O)OC,Potency,[1],inactive
same,Potency,[2],inactive
same,Potency,[3],inactive
CCN(CC)CCCN1C=C2C(=O)C(C)(OC(=O)c3cccs3)C(=O)C=C2C=C1CCCC(=O)OC (centres undefined),Potency,[2],inactive
same,Potency,[3],inactive
COC(=O)C1=C(C(=O)OC)[C@@H]2N(Cc3ccccc3)c3ccccc3[C@@]23C[C@@H](C(=O)OC)N(S(=O)(=O)c2ccc(OC)cc2)C3=N1,Potency,[4],1.9 µM (active)
COC(=O)CCCC1=CC2=C(c3ccccc3)C(=O)C(C)(OC(=O)C3CCCC3)C(=O)C2=CN1CCc1c[nH]c2ccccc12 (centres undefined),Potency,[1],inactive
same,Potency,[2],inactive
same,Potency,[3],inactive
COC(=O)CCC(=O)OC1(C)C(=O)C2=CN(CCc3c[nH]c4ccccc34)C(c3ccc(OC)cc3)=CC2=C(Br)C1=O (centres undefined),Potency,[1],inactive
same,Potency,[3],inactive
CCCCCC(=O)c1cc(CC(C(=O)OC)C(=O)OC)cc2cc(OC)c(OC)cc12,"activity change, positive = activation",[5],-51.6% [at 11.4 µM]
same,Potency,[6],inactive
same,Potency,[7],inactive
same,Potency,[1],inactive
same,Potency,[2],inactive
same,Potency,[3],inactive
COc1ccc(-c2nc(-c3ccccc3)c(Nc3ccc4ccccc4c3)o2)cc1,Potency,[4],1.69 µM (active)
COC(=O)C1=C(C(=O)OC)[C@@H]2Nc3ccccc3[C@@]23C[C@@H](C(=O)OC)N(C(=O)C2CCC2)C3=N1,Potency,[1],inactive
same,Potency,[3],inactive
COC(=O)C1=C(C(=O)OC)[C@@H]2N(Cc3ccccc3)c3ccccc3[C@@]23C[C@@H](C(=O)OC)N(S(=O)(=O)c2ccc(Br)cc2)C3=N1,Potency,[1],1.35 µM (active)
same,Potency,[2],1.51 µM (active)
same,Potency,[4],1.69 µM (active)
same,Potency,[3],1.69 µM (active)
